Measured values reported in PubChem BioAssay (NCI).
This is part of a sample that, as a whole, favours compounds with a hit. Of some 83,000 tested, about 20% had one in any assay.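 Percent growth is the endpoint: 0 to 100 indicates growth inhibition (40 means 60% inhibition), 0 means no net growth, and negative values indicate cell death.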 Calls of active or inactive are those of the source. Rule for the calls: active = growth percent below 10; inactive = the rest.

Legend:
Assay in all cases: NCI-60 one-dose screen, 48 h (100 = growth as untreated, 0 = no growth, -100 = all killed)
Details in all cases: 10 µM unless noted
[1] = tested on: DU-145 prostate
[2] = tested on: K-562 leukemia
[3] = tested on: MALME-3M melanoma
[4] = tested on: MDA-MB-231 breast
[5] = tested on: SF-268 CNS
[6] = tested on: SF-295 CNS
[7] = tested on: SF-539 CNS
[8] = tested on: M14 melanoma
[9] = tested on: HCT-15 colon
[10] = tested on: HT29 colon
[11] = tested on: SNB-75 CNS
[12] = tested on: SNB-19 CNS
[13] = tested on: U251 CNS
[14] = tested on: PC-3 prostate
[15] = tested on: SK-MEL-5 melanoma
[16] = tested on: UACC-62 melanoma
[17] = tested on: LOX IMVI melanoma
[18] = tested on: SK-MEL-28 melanoma
[19] = tested on: RXF 393 renal

Measured: growth

c1cc[n+](Cc2c3ccccc3cc3c2ccc2ccccc23)cc1
active: [3] -23.5% | [5] 7.4% | [6] 4.38% | [12] 6.26% | [13] 6.64% | [15] -60.1% | [18] -2.27%
inactive: [1] 57.2% | [2] 16.4% | [4] 72.1% | [7] 13.6% | [8] 62.3% | [9] 91.5% | [10] 25.6% | [11] 29.6% | [14] 42% | [16] 11.2% | [17] 48.8%

COc1cnc2c(c1)C(=O)c1c-2n(CCCNC2=NCCS2)c(=O)c2cc(Cl)ccc12
inactive: [19] 39% | [11] 57.9% | [14] 20.5% | [15] 39.4% | [18] 90.8%
active: [1] -76.7% | [2] -58.3% | [4] -70.7% | [5] -49.4% | [6] -93.5% | [7] -84.4% | [8] -70.3% | [9] -69.2% | [10] -82.7% | [12] -29.7% | [13] -89.7% | [16] -76.6% | [17] -90.5%

CCOC(=O)C1=C(C)N=C2Sc3cc(OC(F)(F)F)ccc3N2[C@H]1c1ccccn1
inactive: [1] 46.5% | [2] 21.9% | [3] 59.1% | [4] 53.9% | [5] 47.8% | [6] 22.2% | [7] 41% | [8] 27.3% | [9] 13.7% | [10] 39.2% | [11] 63.4% | [12] 37.9% | [13] 23.1% | [14] 50.9% | [15] 38.5% | [16] 28.3% | [17] 32.9% | [18] 42.4%

COc1ccc(-n2c(=O)c3ccccc3n(Cc3ccc(C(=O)NO)cc3)c2=O)cc1
inactive: [1] 20.2% | [4] 47.4% | [5] 32.5% | [9] 61.3% | [10] 29.6% | [11] 11% | [12] 18.1%
active: [2] 1.76% | [19] -41.6% | [6] 4.34% | [7] -10.6% | [8] -7.23% | [13] -40.2% | [14] -24.6% | [15] 6.91% | [16] -30.8% | [17] -71.5% | [18] -17.4%

Cc1ccc(-c2nc3ccc(Cl)cn3c2NC2CCCCC2)o1
inactive: [1] 104% | [2] 74.5% | [4] 84.7% | [19] 83.1% | [5] 80% | [6] 91.3% | [7] 95.4% | [8] 101% | [9] 66.8% | [10] 48.4% | [11] 83.5% | [12] 97.4% | [13] 86.8% | [14] 45.4% | [15] 66.4% | [16] 72.4% | [17] 103% | [18] 100%

CC(C)(C)CC(C)(C)Nc1c(-c2c(O)c3ccccc3oc2=O)nc2c(Cl)cc(C(F)(F)F)cn12
inactive: [1] 114% | [2] 94% | [4] 100% | [19] 110% | [5] 107% | [6] 95.9% | [7] 99.1% | [8] 92.2% | [9] 107% | [10] 105% | [11] 85.7% | [12] 101% | [13] 101% | [14] 79.6% | [15] 97.8% | [16] 93.4% | [17] 98.1%

Nc1c(C(=O)c2ccccc2)sc2nc(-c3cccs3)cc(-c3cccs3)c12
inactive: [1] 68.2% | [2] 18.9% | [3] 74.4% | [4] 58.4% | [5] 53.5% | [6] 35% | [7] 39.4% | [8] 27% | [9] 31.2% | [10] 11.2% | [11] 22.2% | [12] 42.9% | [13] 25.6% | [14] 33% | [15] 43.7% | [16] 28.7% | [17] 51.5% | [18] 64.9%

Cc1ccccc1Nc1nc2nonc2nc1Nc1cccc(C)c1C
inactive: [1] 71.9% | [2] 39.5% | [3] 78.6% | [4] 72.7% | [5] 72.8% | [6] 41.5% | [7] 88.1% | [8] 58.4% | [9] 44.8% | [10] 46.9% | [11] 75.8% | [12] 52.7% | [14] 42.2% | [16] 22.8% | [17] 54% | [18] 79.7%
active: [15] 5.63%

COc1ccc(OC)c(NC2=C(SCCc3ccccc3)C(=O)c3ccccc3C2=O)c1
inactive: [1] 92.2% | [2] 91.2% | [3] 90.8% | [4] 62.8% | [5] 84.6% | [6] 92.2% | [7] 85.7% | [8] 83.3% | [9] 64.2% | [10] 106% | [11] 78% | [12] 82.2% | [14] 64.7% | [15] 80.9% | [16] 62.1% | [17] 66.4% | [18] 108%

NN1C(=O)CSC1=S
inactive: [1] 108% | [2] 101% | [3] 109% | [4] 105% | [5] 95.9% | [6] 105% | [7] 105% | [8] 97.6% | [9] 105% | [10] 83.9% | [11] 95.6% | [12] 116% | [13] 85.6% | [14] 93.4% | [15] 104% | [16] 116% | [17] 98.6% | [18] 115%

COC(=O)[C@]12CC[C@@H](C)[C@H](C)[C@@H]1C1=CC[C@@H]3[C@@]4(C)C[C@@H](OC(=O)/C=C/c5ccccc5)[C@H](O)[C@@](C)(CO)[C@@H]4[C@H](O)C[C@@]3(C)[C@]1(C)CC2
active: [1] 9.11% | [2] 1.96% | [3] 3.65% | [4] -72.7% | [6] -16.4% | [7] -49.1% | [9] -20.9% | [10] -49.3% | [13] -28.5% | [17] -96.4% | [18] 4.73%
inactive: [5] 17.4% | [8] 16% | [11] 44.1% | [12] 14.3% | [14] 11.3% | [15] 18.3% | [16] 21.4%

Nc1c2c(c(O)c3c1=C(CO)C=N3)=NCCS2=O (stereo not drawn)
active: [1] -95.1% | [2] -7.83% | [3] -97.8% | [4] 1.89% | [5] -38.2% | [6] -95.8% | [7] -88.8% | [8] -85.2% | [9] 4.65% | [10] -27.4% | [12] -93.6% | [13] -89.8% | [14] 8% | [15] -100% | [16] -56.4% | [17] -93.4% | [18] -17.4%

O=C(NCCO)Nc1ccc(-c2nc(N3CCOCC3)c3cccn3n2)cc1
active: [4] 4.2% | [19] -33.9% | [6] -23.3% | [7] 0.904% | [8] 6.09% | [11] -31.9% | [14] 9.72% | [15] -27.6% | [16] -37.7% | [17] 4.86%
inactive: [1] 11.4% | [2] 34.4% | [5] 11.1% | [9] 11.5% | [10] 14.4% | [12] 18.3% | [13] 18.3%

NC1=Nc2ccccc2N(O)N1
inactive: [1] 113% | [2] 96.7% | [3] 97% | [4] 102% | [5] 98.1% | [6] 102% | [7] 96.3% | [8] 103% | [9] 105% | [10] 90.6% | [11] 78.5% | [12] 108% | [13] 98.6% | [14] 95.1% | [15] 105% | [16] 102% | [17] 96.8% | [18] 100%

CCc1cc2c(c3ccc(C(=O)CBr)cc13)CCCC2
inactive: [1] 107% | [2] 86.4% | [3] 95.9% | [4] 99.8% | [5] 92.2% | [6] 105% | [7] 98.3% | [8] 107% | [9] 101% | [10] 91.7% | [11] 91.5% | [12] 108% | [13] 95.1% | [14] 96% | [15] 106% | [16] 91.8% | [17] 93.3% | [18] 108%

Cc1sc2c(c1C)c(=O)nc1c(-c3nc(-c4ccccc4)cs3)n[nH]n12
inactive: [1] 104% | [2] 94.5% | [3] 98.1% | [4] 93.3% | [5] 96.2% | [6] 88.7% | [7] 96.3% | [8] 96.2% | [9] 82.4% | [10] 107% | [11] 101% | [12] 102% | [13] 94% | [14] 82.1% | [15] 102% | [16] 91.8% | [17] 95.9% | [18] 106%
